SMILES strings stand for the structures.

Broadly, the inhibition is the change of the read-out against control, counted positive when it falls.

Sequence of Solute carrier family 2, facilitated glucose transporter member 1 (Homo sapiens) (P11166 whole entry): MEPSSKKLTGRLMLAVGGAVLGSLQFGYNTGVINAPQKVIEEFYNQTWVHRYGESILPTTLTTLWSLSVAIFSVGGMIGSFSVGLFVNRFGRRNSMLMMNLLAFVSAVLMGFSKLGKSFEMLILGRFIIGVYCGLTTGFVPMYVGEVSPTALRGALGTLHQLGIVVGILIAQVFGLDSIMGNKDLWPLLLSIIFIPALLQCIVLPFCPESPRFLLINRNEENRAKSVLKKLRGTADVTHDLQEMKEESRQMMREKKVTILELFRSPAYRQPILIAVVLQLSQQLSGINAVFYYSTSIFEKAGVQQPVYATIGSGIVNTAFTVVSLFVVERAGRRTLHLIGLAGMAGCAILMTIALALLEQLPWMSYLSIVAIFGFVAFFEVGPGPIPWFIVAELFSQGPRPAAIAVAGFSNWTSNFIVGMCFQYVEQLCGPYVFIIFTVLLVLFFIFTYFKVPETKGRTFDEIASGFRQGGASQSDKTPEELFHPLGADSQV

This assay has as its target Solute carrier family 2, facilitated glucose transporter member 1 (Homo sapiens) (UniProt P11166). In words: ST_JUDE_LEISH: Cytotoxicity at 2uM final concentration against transgenic Leishmania Mexicana promastigotes LmGLUT1 that are glucose transport deficient and complemented with the human glucose transporter GLUT1. Activity is measured by DNA content using SYBR green in vitro. The assay is classed as functional.
As to `COc1ccc2nccc([C@@H](O)CN3CCC(NCc4cc5cccc(OCc6ccccc6)c5[nH]4)CC3)c2c1`, the inhibition worked out at 1.7%.

For `CN(CCN)Cc1cccc(-c2cccc(-c3nc4cc(F)ccc4[nH]3)c2)c1`, the inhibition was 1.11%.

Regarding `CN(C)C(CNC(=O)c1cc(-c2ccncc2)c(-c2ccc(NC(=O)Nc3ccccc3)cc2)o1)c1ccccc1` (stereo not given), the inhibition was -0.56%.

On to `COc1cccc(-c2ccc(C(=O)NCC3CCCN(Cc4cccc(C(F)(F)F)c4)C3)s2)c1` (stereo not given), for which the inhibition was 2.94%.

Regarding `C(=C(c1cccs1)c1cccs1)c1ccc(CNC2CCN(Cc3ccccc3)CC2)cc1`, the inhibition came to 4.45%.

As to `CCCCCCn1c(Sc2ccc(C#N)c([N+](=O)[O-])c2)nnc1-c1ccccc1`, the inhibition was 8.64%.

For the compound `CN(C)c1ccc2c(c1)Sc1cc(N(C)C)ccc1N2C(=O)CCCC(=O)O`, the inhibition was 5.15%.

`CC(C)(C)c1ccc(OCCCON2C(=N)N=C(N)NC2(C)C)c(C(C)(C)C)c1`: the inhibition stood at 1.15%.

Take `Cc1cccc(CNc2nccc3[nH]c4ccccc4c23)c1`: the inhibition is 4.82%.

In the case of `c1cc(CN2CCN(CCN3CCOCC3)CC2)cc(-c2csc(-c3nc4ccccc4[nH]3)c2)c1`, the inhibition is 5.51%.

Regarding `O=C(NCCCCN1CCC(c2ccc3c(c2OCCOCCO)CCCC3)CC1)c1ccc(-c2ccc(C(F)(F)F)cc2)cc1`, the inhibition was determined as 0.77%.

For `COc1ccc(C=NNc2cc(C)nc3ccc(OC)cc23)c(OC)c1`, the inhibition is 8%.

In the case of `CC12CC3CC(C)(C1)CC(Nc1nc(N4CCOCC4)nc4ccccc14)(C3)C2`, the inhibition is 2.67%.

Consider `C=CC[C@H](NC(=O)c1ccc(NS(=O)(=O)c2ccc3nc(N)[nH]c(=O)c3c2)cc1)C(=O)OCCCC`, for which the inhibition was 0.58%.

Regarding `N#Cc1cccc(C(=O)Nc2cccc(-c3ccc(CN4CCC(O)CC4)cc3)c2)c1`, the inhibition came to 3.3%.

Source of the values: ChEMBL document CHEMBL3433997, “St. Jude Leishmania screening dataset” (2016).
